# Bioassay records from PubChem.
# N-glyco inh: blocks N-linked glycosylation in D54 reporter cells; D54 ERlucT glycosylation luciferase reporter, 24 h; percent of 100 nM tunicamycin response; AID 588692; reporter increase, % at 12.5 µM; 0.23% of 360,000 active;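 active = mean luciferase reporter signal, scaled so untreated is 0 and the glycosylation-blocking control 100, at or above a set limit in every replicate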;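 also: luciferase carries N-glycosylation sites so blocking glycosylation raises the light; 0% = median of neutral control wells and 100% = median of 100 nM tunicamycin wells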
# SUMO Mot1 rescue: inhibitors of SUMOylation pathway: yeast Mot1-301 growth rescue. S. cerevisiae Mot1-301 growth rescue, ATP luminescence, 38.5C; percent above DMSO median, 100 means doubled. growth rescue, % at 18.8 µM. 1% of 320,000 active;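 active = every valid replicate shows activation above 250% relative to neutral control wells; inactive = the rest, any valid replicate at or below 250%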;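 also: OY570 slx delta 5 strain wells were the positive control but not used for scaling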
# CDK5 inh: blocks human CDK5/p35 kinase activity. inhibition, % at 10 µM. Recombinant CDK5/p35, ADP-Glo luminescence, 60 min. 0.01% of 330,000 active;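 active = highest replicate inhibition of at least 50% and at least 75% of replicates reaching 50%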;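 also: plate controls were DMSO neutral control for no effect and GW8510 at 10 µM for full effect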
# ALR H2O2 inh: blocks human ALR sulfhydryl oxidase activity | P55789 | purified ALR, DTT oxidation, H2O2 HRP-luminol luminescence | inhibition, % (no concentration beside the values) | 3.8% of 290,000 active;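 active = mean replicate inhibition above about 79%, with every replicate also reaching it, limit read from the data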
# Target sequence (P55789 whole entry, looked up): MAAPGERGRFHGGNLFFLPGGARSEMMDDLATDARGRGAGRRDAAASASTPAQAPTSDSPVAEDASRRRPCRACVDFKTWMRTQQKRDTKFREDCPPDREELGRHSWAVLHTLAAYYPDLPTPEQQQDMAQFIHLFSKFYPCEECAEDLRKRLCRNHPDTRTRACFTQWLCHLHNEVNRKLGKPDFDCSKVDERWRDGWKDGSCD
# CASP6 VEID inh: blocks human caspase-6 cleavage activity; AID 686996; inhibition, % at 12.5 µM; P55212; purified caspase-6, Z-VEID-R110 cleavage fluorescence; 0.53% of 350,000 active;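 active = mean inhibition across replicates at least about 35%, with every replicate also reaching that limit, limit read from the data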;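 also: 0% = median of neutral control wells and 100% = no fluorescence left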
# Target sequence (P55212 24-179 limits assumed): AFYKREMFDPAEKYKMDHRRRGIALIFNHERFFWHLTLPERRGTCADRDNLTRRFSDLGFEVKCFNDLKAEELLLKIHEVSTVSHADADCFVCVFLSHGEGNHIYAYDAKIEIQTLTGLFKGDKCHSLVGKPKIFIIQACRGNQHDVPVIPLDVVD
# Target sequence (P55212 194-293 limits assumed): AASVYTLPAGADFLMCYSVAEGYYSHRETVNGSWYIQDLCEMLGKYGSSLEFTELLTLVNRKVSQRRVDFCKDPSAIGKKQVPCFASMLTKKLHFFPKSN
# NSD2 inh: blocks human histone methyltransferase NSD2; inhibition, % at 12.5 µM; O96028; AID 743445; NSD2 peptide methylation, AlphaScreen, 120 min; 0.54% of 310,000 active; in the data active = inhibition above about 50%
# The depositor's hits bear a star; ? = inconclusive; · = not tested or not shown. Shown are actives, neighbours in structure and some others; about 3.9% of the full set was active somewhere.
SMILES,N-glyco inh,SUMO Mot1 rescue,CDK5 inh,ALR H2O2 inh,CASP6 VEID inh,NSD2 inh
C/C=C/c1ccc([C@H]2[C@@H](CO)N3C(=O)CN(C(=O)c4cnccn4)C[C@@H]23)cc1,·,·,·,·,0,·
COc1cccc(-c2n[nH]c(=S)n2Cc2ccco2)c1OC,0,-14,1,87*,0,-1
COc1ccc(CC(=O)Nc2ccc(-c3ccc4nnc(C)n4n3)cc2)cc1OC,30*,34,1,-4,1,-6
O=C(Nc1ncc([N+](=O)[O-])s1)c1ccccc1Br,1,23,0,97*,8,6
O=C(NCc1ccccc1)[C@]1(CCS(=O)(=O)c2ccccc2)N=C(c2ccc(OCCCO)cc2)O[C@@H]1c1ccccc1,·,·,·,·,2,·
CCOCCCNC(=O)CCCn1nc(C)n2c(cc3sccc32)c1=O,-1,-7,0,·,0,·
COc1ccc(C2NC(c3ccc(OC)cc3OC)C(C)C(=O)C2C)c(OC)c1 (stereo unspecified),-1,10,-3,-15,55*,7
CC(=O)c1ccc(NC(=O)c2ccc([N+](=O)[O-])o2)cc1,?,14,2,-33,0,3
C[C@H](CO)N1C[C@H](C)[C@H](CN(C)C(=O)NC2CCCCC2)OCCCC[C@H](C)Oc2ccc(NC(=O)Nc3ccccc3)cc2C1=O,·,·,·,·,-1,·
O=C(O)/C=C/C(=O)Nc1ccc2c(c1)C(=O)c1ccccc1C2=O,4,19,2,97*,25,·
O=C([C@@H]1[C@@H](CO)[C@@H]2Cn3c(ccc(C4=CCCC4)c3=O)[C@H]1N2)N1CCCCC1,·,·,·,·,0,·
C[C@H](CO)N1C[C@H](C)[C@H](CN(C)C(=O)C2CCCCC2)Oc2ncc(C#CC3CCCCC3)cc2C1=O,·,·,·,·,-3,·
O=C(c1ccccc1)N1Cc2ccccc2[C@H]2OC(c3ccc(OCCCO)cc3)=N[C@@]2(CCS(=O)(=O)c2ccccc2)C1=O,·,·,·,·,-3,·
CCOc1ccc(CSC(=N)N)cc1[N+](=O)[O-],15,·,0,98*,·,11
CN1c2ccc(Br)cc2[C@H]2[C@H](CCN2C(=O)CN2CCOCC2)[C@@H]1CO,·,·,·,·,-9,·
C(=N\Nc1nc(-c2cccnc2)nc2ccccc12)/c1ccccc1,-1,-1,·,4,1,-1
O=C(O)c1ccc(N/N=C/c2cn(Cc3ccccc3F)c3ccccc23)cc1,-13,3,1,98*,19,·
Cc1ccc(N/N=C2\CCS(=O)(=O)c3sccc32)cc1,1,162,2,99*,0,22
COc1ccc(CCC(=O)NNC(=O)Nc2ccc(OC)c(OC)c2)cc1,0,11,2,-18,3,-2
O=C(NCc1ccc(F)cc1)c1cccs1,1,318*,1,0,-1,-5
CC(C)C(=O)N1CCN(c2ccccc2NC(=O)c2cccc3ccccc23)CC1,-1,-10,1,-3,60*,-1
Cn1nnnc1Sc1ncnc2scc(-c3ccc[nH]3)c12,10,29,-1,94*,7,·
Cc1n[nH]c(=O)c2c(NC(=O)CSc3nn(-c4ccccc4)c(=S)s3)oc(C)c12,2,-6,-8,99*,3,·
C=CCc1cccc(CNc2ccc(S(=O)(=O)Nc3nccnc3OC)cc2)c1O,-2,4,-1,2,5,29
COc1ccc(CN(C)C[C@@H]2Oc3ccc(NS(=O)(=O)c4ccc(C)cc4)cc3C(=O)N([C@@H](C)CO)C[C@@H]2C)cc1,·,·,·,·,0,·
SMILES,N-glyco inh,SUMO Mot1 rescue,CDK5 inh,ALR H2O2 inh,CASP6 VEID inh,NSD2 inh
COc1ccc(NC(=O)/C(C#N)=C\c2ccc(N3CCOCC3)o2)cc1,-11,-8,-4,80*,·,-1
COc1cc(C2Oc3cc(C4Oc5cc(O)cc(O)c5C(=O)C4O)ccc3OC2CO)ccc1O (stereo unspecified),-1,12,1,74,·,·
CCOC(=O)Cc1nnc(NC(=O)C(CC)Sc2nc(C)cc(=O)[nH]2)s1 (stereo unspecified),1,-8,-1,6,43*,·
COc1ccc(S(=O)(=O)N2CCN(Cc3ccc(OCCO)cc3)CC2)cc1,·,·,·,·,1,·
CC(=O)Nc1ccc(SCC(=O)Nc2ccccc2-c2ccccc2)cc1,-2,248,6,98*,3,-2
N/C(=N\NS(=O)(=O)c1ccccc1Cl)c1ccccn1,-2,-8,-3,83*,-2,-2
Cc1nc(Cl)cc(N/N=C/c2ccc(O)cc2O)n1,-3,329,1,57,3,-2
Cn1c(=O)c2cc(S(=O)(=O)NCCC(=O)NCCc3ccc(Cl)cc3)ccc2n(C)c1=O,0,-19,-1,98*,·,-5
COc1ccc(-n2nnc3c(=O)n(CC(=O)Nc4ccc5c(c4)OCCO5)cnc32)cc1OC,0,7,-1,-6,-1,-1
COc1ccc(NC(=O)Nc2ccc3c(c2)C(=O)N([C@@H](C)CO)C[C@H](C)[C@@H](CN(C)S(C)(=O)=O)O3)cc1,·,·,·,·,1,·
COc1ccc(NC(=O)C(F)(OC)C(F)(F)F)c(OC)c1 (stereo unspecified),1,-15,-3,-3,55*,-1
C[C@@H]1CCCCO[C@@H](CN(C)C(=O)CCCN(C)C)[C@H](C)CN([C@@H](C)CO)C(=O)c2cc(NS(=O)(=O)c3cn(C)cn3)ccc2O1,·,·,·,·,0,·
CC(C)C(c1nnnn1Cc1ccc(F)cc1)N1CCN(c2ccc(O)cc2)CC1 (stereo unspecified),-2,45,0,100*,5,2
C/C=C/c1ccc2c(c1)O[C@@H](CN(C)C(=O)c1ccccc1F)[C@@H](C)CN([C@H](C)CO)S2(=O)=O,·,·,·,·,2,·
CN1C(=O)NC(c2ccccc2)(C(F)(F)F)S/C1=C(/C#N)c1nnc(N2CCOCC2)n1-c1ccccc1 (stereo unspecified),0,-8,3,8,3,2
COCC(=O)Nc1ccc2c(c1)[C@@H]1C[C@@H](CC(=O)N3CCOCC3)O[C@@H](CO)[C@@H]1O2,·,·,·,·,-2,·
CCc1ccc2nc3nc(C)cc(C)c3c(N)c2c1,85*,29,0,-11,-2,5
CCCC(=O)Nc1ccc2c(c1)OC[C@H](C)N(C(C)=O)C[C@H](C)[C@@H](OC)CN(C)C2=O,·,·,·,·,-1,·
CCOc1ccc(S(=O)(=O)Nc2ccc3c(c2)n(C)c(=O)n3C)cc1,?,2,-1,·,-1,-1
O=C(Nc1nc2ccsc2c(=O)s1)c1ccco1,14,108,·,1,37*,4
O=C(NC1CCCCC1)N[C@@H]1C=C[C@H](CC(=O)N2CCOCC2)O[C@@H]1CO,·,·,·,·,1,·
Cc1noc(C)c1S(=O)(=O)N(C)C[C@@H]1Oc2ccc(NS(C)(=O)=O)cc2C(=O)N([C@@H](C)CO)C[C@@H]1C,·,·,·,·,0,·
Cc1[nH]c2ccccc2c1-c1csc(NC(=O)CN2CCOCC2)n1,5,6,-1,-6,1,-1
CSc1nc(SCC(=O)NC(c2ccccc2)c2ccccc2)c2c3c(sc2n1)CN(C)CC3,-3,-4,0,93*,·,10
Cc1ccc(NC(=O)OCCN2CCN(Cc3ccccc3)CCC2=O)cc1,1,6,-1,92*,3,·
CC(C)[C@H](N)c1nnc(SCC(=O)c2ccc(Cl)cc2)o1,1,-1,-2,98*,·,1
